Laboratory results taken from PubChem BioAssay AID1159580 (chemical genetic matrix, 2015).
“And” between values parts separate entries of the source, which are not always exact repeats. Identical values can stand only once. The whole screen tested about 5,500 compounds, of which about 2,000 (36%) were called active. About 18% were inconclusive and are not listed. Rule as the data show it: active = normalized growth mostly below about 0.91 (no sharp cut-off); inconclusive = no clear call, values can overlap the other calls; inactive = mostly above about 0.92. This is one part of the list.

Assay: chemical genetic growth profiling, strain panel (AID 1159580);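 also: tested at 20 µM; growth read once vehicle control cultures reached saturation at 30 °C; 1 = growth at the plate median or of vehicle wells; lower values mean less growth of the strain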
Details: S. cerevisiae deletion strains, growth OD

Measured: normalized growth

O=C1O[C@@H](CO)[C@H](O)[C@@H](O)[C@@H]1O
inactive: locus YAL021C, strain ccr4, stronger effect = lower value 0.997 | locus YAL026C, strain drs2, stronger effect = lower value 1.03 | locus YAL030W, strain snc1, stronger effect = lower value 1.01 | locus YBL061C, strain skt5, stronger effect = lower value 1.03 | locus YBR009C, strain hhf1, stronger effect = lower value 1.01 | locus YBR021W, strain FUR4, stronger effect = lower value 0.999 | locus YBR023C, strain chs3, stronger effect = lower value 1.02 | locus YBR171W, strain sec66, stronger effect = lower value 1.03 | locus YBR229C, strain ROT2, stronger effect = lower value 1 | locus YBR231C, strain swc5, stronger effect = lower value 1.08 | locus YBR279W, strain paf1, stronger effect = lower value 1.01 | locus YCL011C, strain gbp2, stronger effect = lower value 1.02 | locus YCL016C, strain dcc1, stronger effect = lower value 1.01 | locus YCL029C, strain bik1, stronger effect = lower value 0.99 | locus YCL061C, strain MRC1, stronger effect = lower value 1.01 | locus YCL069W, strain vba3, stronger effect = lower value 1.03 | locus YCR088W, strain abp1, stronger effect = lower value 1.02 | locus YDL005C, strain med2, stronger effect = lower value 1.03 | locus YDL035C, strain GPR1, stronger effect = lower value 1.01 | locus YDL040C, strain nat1, stronger effect = lower value 1.03 | locus YDL074C, strain BRE1, stronger effect = lower value 0.974 | locus YDL101C, strain DUN1, stronger effect = lower value 1.01 | locus YDL134C, strain PPH21, stronger effect = lower value 1.01 | locus YDL185W, strain tfp1, stronger effect = lower value 1 | locus YDL192W, strain arf1, stronger effect = lower value 1.01 | locus YDR001C, strain nth1, stronger effect = lower value 1.03 | locus YDR069C, strain doa4, stronger effect = lower value 1.02 | locus YDR101C, strain arx1, stronger effect = lower value 0.946 | locus YDR137W, strain rgp1, stronger effect = lower value 1.04 | locus YDR150W, strain NUM1, stronger effect = lower value 1 | locus YDR159W, strain sac3, stronger effect = lower value 1 | locus YDR162C, strain NBP2, stronger effect = lower value 1.02 | locus YDR195W, strain ref2 0.99 | locus YDR297W, strain sur2, stronger effect = lower value 1.02 | locus YDR318W, strain mcm21, stronger effect = lower value 1.01 | locus YDR334W, strain swr1, stronger effect = lower value 1.03 | locus YDR335W, strain msn5, stronger effect = lower value 1.01 | locus YDR388W, stronger effect = lower value 1.01 | locus YDR392W, strain spt3, stronger effect = lower value 1.06 | locus YDR502C, strain sam2, stronger effect = lower value 1 | locus YEL003W, strain gim4, stronger effect = lower value 1.02 | locus YEL037C, strain rad23, stronger effect = lower value 1.01 | locus YEL061C, strain CIN8 (second series), stronger effect = lower value 1.03 | locus YEL061C, strain CIN8, stronger effect = lower value 1 | locus YER015W, strain faa2, stronger effect = lower value 1.02 | locus YER016W, strain bim1, stronger effect = lower value 1.03 | locus YER110C, stronger effect = lower value 1.01 | locus YER111C, strain swi4, stronger effect = lower value 1.01 | locus YER155C, strain BEM2 (second series), stronger effect = lower value 1.06 | locus YER155C, strain BEM2, stronger effect = lower value 1.01 | locus YER167W, strain BCK2, stronger effect = lower value 1.01 | locus YFR010W, strain ubp6, stronger effect = lower value 1.01 | locus YGL078C, strain dbp3, stronger effect = lower value 1.01 | locus YGL086W, strain mad1, stronger effect = lower value 0.983 | locus YGL167C, strain pmr1, stronger effect = lower value 1.02 | locus YGL173C, strain kem1, stronger effect = lower value 1.05 | locus YGL227W, strain vid30, stronger effect = lower value 1.03 | locus YGL240W, strain doc1, stronger effect = lower value 1.04 | locus YGL248W, strain PDE1, stronger effect = lower value 0.996 | locus YGL253W, strain hxk2, stronger effect = lower value 1.03 | locus YGR135W, strain pre9, stronger effect = lower value 1.05 | locus YGR229C, strain SMI1, stronger effect = lower value 0.997 | locus YGR252W, strain gcn5, stronger effect = lower value 1.06 | locus YHR013C, strain ard1, stronger effect = lower value 1.08 | locus YHR027C, strain rpn1, stronger effect = lower value 1.02 | locus YHR030C, strain SLT2, stronger effect = lower value 1 and 0.985 | locus YHR079C, strain IRE1 (second series), stronger effect = lower value 1 | locus YHR079C, strain IRE1, stronger effect = lower value 0.979 | locus YHR094C, strain hxt1, stronger effect = lower value 1.01 | locus YHR129C, strain ARP1, stronger effect = lower value 1.02 | locus YHR142W, strain chs7, stronger effect = lower value 1.02 | locus YHR200W, strain rpn10, stronger effect = lower value 0.998 | locus YIL066C, strain RNR3, stronger effect = lower value 1 | locus YIL073C, strain SPO22, stronger effect = lower value 1.05 | locus YIL125W, strain kgd1, stronger effect = lower value 0.999 | locus YIR030C, strain dcg1, stronger effect = lower value 1 | locus YJL092W, strain hpr5, stronger effect = lower value 1.01 | locus YJL095W, strain BCK1 (second series), stronger effect = lower value 1.02 | locus YJL095W, strain BCK1, stronger effect = lower value 1 and 0.979 | locus YJL115W, strain asf1, stronger effect = lower value 1.02 | locus YJL129C, strain trk1, stronger effect = lower value 1.02 | locus YJL134W, strain LCB3, stronger effect = lower value 1.01 | locus YJL154C, strain vps35, stronger effect = lower value 1.02 | locus YJL164C, strain tpk1, stronger effect = lower value 1.01 | locus YJL166W, strain qcr8, stronger effect = lower value 1.02 | locus YJL168C, strain set2, stronger effect = lower value 0.997 | locus YJL187C, strain SWE1 (second series), stronger effect = lower value 0.989 | locus YJL187C, strain SWE1, stronger effect = lower value 1.02 | locus YJR043C, strain POL32, stronger effect = lower value 0.99
